The full list was thinned out, with hits kept by preference.
Vaccinia pol inh – vaccinia E9 polymerase processive synthesis inhibitors, primary screen, biochemical, absorbance; in vitro processive DNA synthesis, absorbance read-out; stronger effect = lower value; normalized absorbance, % (no concentration beside the values); hit rate 0.94% among 46,000; AID 493162, 2011; in the data active = normalized absorbance mostly below about 85%, no sharp cut-off; inactive = mostly above about 86%
Of the large screens only hits and unclear results are named; the others gave an inactive call.

N#CC1=C(N=Cc2cc(Cl)cc(Cl)c2O)CCC1	Vaccinia pol inh 83
Cc1ccccc1NCc1ccccc1O	none
CCc1nnc(NC(=O)c2ccccc2)s1	none
O=C(NN1C(=O)CSC1=S)c1ccccc1	none
O=C(CCC1CC(=O)Nc2ccccc21)NCc1ccccc1 (stereo not given)	none
CCOC(=O)c1c(C)n(CC)c2ccc(O)cc12	none
CC(=O)Nc1ccc(N=Cc2ccc(C)cc2)cc1	none
CCOc1ccc(C2c3cc(OC)c(OC)cc3CC(=O)N2c2ccccc2)cc1 (stereo not given)	none
CC(=O)Nc1ccc(N=Cc2cccc3ccccc23)cc1	none
CCc1ccc(NC(=O)CN(C)S(=O)(=O)c2ccc3nc(-c4ccccc4)[nH]c3c2)cc1	none
CC(=O)Nc1ccc(N=Cc2ccc(OC(=O)c3cccnc3)cc2)cc1	none
CC1=NN(c2ccccc2)C(=O)/C1=C/c1cn(CC(O)CN2CCCCC2)c2ccccc12 (stereo not given)	Vaccinia pol inh 31.9
Cc1nn(CO)c(C)c1Sc1ccc(Cl)cc1	none
CCSC1=C(C#N)C(=O)NC(CO)S1 (stereo not given)	none
Cc1ccc2[nH]c(=O)c(CN3CCOCC3)c(-c3ccccc3)c2c1	Vaccinia pol inh 67
Cc1ccc(Nc2ccc(C)cc2)cc1	none
Cc1ccc(NN)cc1	Vaccinia pol inh 65
CC1=C(C(=O)Nc2ccc(Cl)cc2C(=O)N2CCCCCC2)SCCO1	none
O=c1n(CCCN2CCN(c3cccc(Cl)c3)CC2)nc2ccccn12	Vaccinia pol inh 14.7
CCN(CC)c1ccc(N2C(=O)/C(=C/c3ccccc3)SC2=S)cc1	none
CC(=O)Nc1ccc(-n2c(C)ccc2C)c(C(=O)O)c1	Vaccinia pol inh 49
CC1NC(=O)C(C#N)=C(SCc2ccccc2)S1 (stereo not given)	Vaccinia pol inh 62.9
CN1/C(=C\C=Nc2ccc(C(=O)O)cc2)C(C)(C)c2ccccc21	none
C=CCn1c(=NC(=O)/C=C/c2ccccc2)sc2cc(S(N)(=O)=O)ccc21	none
CC(C)(C)C(=O)NC(c1ccccc1)c1c(O)ccc2ccccc12 (stereo not given)	none
CC(C)OC(=O)c1ccc2[nH]c3c(c2c1)CCCC3	none
Clc1cccc(Oc2ncnc3sccc23)c1Cl	none
Cc1cc(Oc2ccccc2)nc(SCc2ccccc2)n1	none
O=C(NCCc1ccccc1)c1cccc(Nc2nc3ccccc3n3nnnc23)c1	none
CC(C)(C)c1cc(/C=C2\SC(=S)NC2=O)cc(C(C)(C)C)c1O	none
O=C(CSc1nnc2sc3ccccc3n12)c1cccs1	none
O=C1Nc2ccccc2/C1=C/C=C/c1ccco1	Vaccinia pol inh 66
Cc1nc2ccc(S(=O)(=O)NC(C(=O)Nc3nc4ccc(Cl)cc4s3)C(C)C)cc2s1 (stereo not given)	none
Cn1c(=O)oc2cc(S(=O)(=O)NCCCN3CCN(c4cccc(Cl)c4)CC3)ccc21	none
COC(CN(C)C(=O)c1cc2c(C)nc3ccccc3c2o1)OC	none
Cc1ccc(C)n1C(CC(=O)O)c1ccc(F)cc1 (stereo not given)	none
CCOC(=O)N1CCN(C(=O)c2ccc3c(c2)sc2nc(-c4ccc(OC)cc4)cn23)CC1	none
Cc1c(C(=O)O)oc2ccccc12	none
Nc1nonc1/C(=N/O)N1CCCCC1	none
CC1C=CCC2C(=O)N(c3ccc4c(c3)CCC4)C(=O)C12 (stereo not given)	none
COC(=O)c1noc(C)c1C(=O)/C=C/N(C)C	Vaccinia pol inh 40.4
CSC(=S)n1c2ccccc2c2ccccc21	none
O=C(NCC1COc2ccccc2O1)Nc1csc2ccccc12 (stereo not given)	none
O=C(NCCCN1CCOCC1)c1ccccc1	none
COc1ccc(-c2cc3ccccn3c2C(=O)c2cccnc2)c(OC)c1	Vaccinia pol inh 43.8
CCC(=O)Nc1nnc(SCc2cccc(F)c2)s1	none
CC(=O)Nc1ccc(N=Cc2ccc(OC(=O)c3ccccc3Br)cc2O)cc1	Vaccinia pol inh 81.5
COc1cccc(OC)c1C1=NCC(=O)Nc2c1oc1ccc(Br)cc21	none
O=S(=O)(c1ccc(-c2csc(=Nc3ccccc3)n2CCc2ccccc2)cc1)N1CCCC1	none
CCn1cc(C(=O)O)c(=O)c2cc(F)c(N3CCNCC3)cc21	Vaccinia pol inh 76.9
O=C1c2ccccc2C(=O)N1c1nccs1	none
NCc1csc(-c2ccccc2)n1	none
OC(Cc1ccccc1)(c1ccccc1)c1ccccc1N=Cc1ccc2c(c1)OCO2 (stereo not given)	none
O=C1CCCN2N=C(SCc3ccc(C(F)(F)F)cc3)SC2=N1	none
Cc1ccccc1-c1c(-c2ccc(O)c(C)c2O)n[nH]c1C	none
CN(C)CCN(C(=O)c1ccco1)c1nc2cc3c(cc2s1)OCO3	Vaccinia pol inh 61
COc1cccc(/C(O)=C2\C(=O)C(=O)N(c3ccccn3)C2c2ccccc2)c1 (stereo not given)	none
CCOc1ccc(NC(=O)CCNS(=O)(=O)c2ccc(Br)s2)cc1	none
c1ccc2cc3c(Nc4ccc(N5CCOCC5)cc4)ccnc3cc2c1	Vaccinia pol inh 67
Cc1ccc(/C=C2\SC(=O)NC2=O)o1	none
CN(C)CC(O)Cn1c2ccc(Cl)cc2c2cc(Cl)ccc21 (stereo not given)	Vaccinia pol inh 27
COC(=O)c1cn(-c2ccccc2)nc1-c1ccccc1	none
O=C(COC(=O)c1ccc2ccccc2n1)Nc1ccccc1-c1ccccc1	none
OCC(O)Cn1c2ccc(Br)cc2c2cc(Br)ccc21 (stereo not given)	Vaccinia pol inh 65
COc1ccc(C(=O)Nc2ccc(Oc3ccccc3)cc2)cc1I	none
Cc1ccc(/C=C/C(=O)O)o1	none
COc1ccc(N=Cc2sc3ccccc3c2O)cc1	none
NC(N)=Nc1nc(-c2ccccc2)c2ccccc2n1	Vaccinia pol inh 51
O=C(/C=C/c1ccc(Br)o1)Nc1nccs1	none
NNc1nc2cc3c(cc2s1)OCCO3	Vaccinia pol inh 51.5
O=C(O)CN1CCC(c2ccccc2)CC1	none
COc1ccc2nc(NC(=O)c3cccnc3)sc2c1	none
CCc1nnc(SCC(=O)O)n1N	none
O=C(O)CNC(=S)N(Cc1cccs1)C1CCCCC1	none
COC(=O)c1ccc(S(=O)(=O)Nc2ccc3c(c2)C(=O)OC3)n1C	none
CCC(=O)N/C(N)=N\c1nc(C)c2ccccc2n1	none
CC1(C)CC(N2C(=O)OC(C)(C3CC4C=CC3C4)C2(C)O)CC(C)(C)N1 (stereo not given)	none
Cc1cc(C(=O)NN)n(C(C)(C)C)n1	none
Cc1ccc(C(=O)Nc2nnc(SCc3ccccc3)s2)cc1	none
O=C(COC(=O)c1ccc(OC(F)(F)F)cc1)NCc1ccccc1	none
Cc1cc(N)c2ccccc2[n+]1CCCCCCCCCC[n+]1c(C)cc(N)c2ccccc21	Vaccinia pol inh 34.7
O=C(Cc1csc(Nc2ccc(Cl)cc2)n1)NCc1ccccc1	none
CN(C)C(=O)CCCc1nc(-c2ccc(Cl)cc2)no1	none
COc1ccc2nc(N(CCN(C)C)C(=O)c3cccs3)sc2c1	none
Cc1ccc2oc(=O)c3cc(C(=O)N4CCN(c5ccc(F)cc5)CC4)sc3c2c1	none
Cc1nn(C(C)(C)C)c(C(=O)Sc2cccc(C(F)(F)F)c2)c1Br	none
COc1ccc2nc(SC(=O)c3ccccc3)nc(C)c2c1	none
O=C(NCCCN1CCCC1)c1csc2c1CCCCC2	none
O=C(O)CCSc1nc2ccccc2n1C1CCCCC1	none
O=C(N(Cc1ccccc1)c1ccccn1)C12CC3CC(CC(C3)C1)C2	none
O=C(O)/C=C/c1ccc(-c2cccc(C(F)(F)F)c2)o1	none
CCc1cccc(C)c1NC(=O)c1ccc(OC(C)=O)cc1	none
O=C(NCCN1CCCCCC1)c1ccc2c(c1)ncn2C1CCCCC1	none
CCOC(=O)c1c(-c2ccccc2)c2cc(Cl)ccc2[nH]c1=O	none
CCN(CC)c1cc(-c2cccs2)nc(SCC(=O)c2cccs2)c1C#N	none
O=C(O)CN1C(=O)c2cccc3cccc(c23)C1=O	none
Cc1cc(-c2ccccc2N)nc2ccccc12	none
CC1=NN(c2cccc(C(=O)O)c2)C(=O)/C1=C/c1ccc(-c2cccc(Cl)c2C)o1	Vaccinia pol inh 51
